# Among all 360,000 compounds or so, about 25,000 (6.9%) were called active. Another 9% or so got no clear call; they are omitted. The sample holds actives, similar compounds and a random draw of the others, so the mix is not that of the screen. Calls follow the shape of the dose curve; as a rule, active = well fitted inhibition curve with a large enough effect; inconclusive = small, poorly fitted or top-dose-only effect; inactive = flat fitted curve, though single readings scatter.
# Target: Luciferin 4-monooxygenase (Photinus pyralis) (UniProt P08659)
# Sequence (P08659 whole entry, looked up): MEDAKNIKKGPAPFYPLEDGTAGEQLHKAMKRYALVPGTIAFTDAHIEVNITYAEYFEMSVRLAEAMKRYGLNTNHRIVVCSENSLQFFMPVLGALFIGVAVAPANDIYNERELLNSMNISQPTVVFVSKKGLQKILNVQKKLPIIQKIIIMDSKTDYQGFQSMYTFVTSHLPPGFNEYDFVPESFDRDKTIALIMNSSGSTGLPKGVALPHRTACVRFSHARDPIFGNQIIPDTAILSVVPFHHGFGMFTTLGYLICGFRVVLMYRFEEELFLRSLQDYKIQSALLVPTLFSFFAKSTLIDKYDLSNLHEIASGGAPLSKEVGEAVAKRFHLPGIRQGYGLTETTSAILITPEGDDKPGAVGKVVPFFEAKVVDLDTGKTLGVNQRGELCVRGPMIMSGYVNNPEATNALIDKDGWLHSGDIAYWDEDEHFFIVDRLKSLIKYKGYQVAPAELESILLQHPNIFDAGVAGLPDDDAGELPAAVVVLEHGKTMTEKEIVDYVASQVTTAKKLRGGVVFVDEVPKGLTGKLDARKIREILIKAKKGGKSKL
# Assay: qHTS profiling assay for firefly luciferase inhibitor/activator using purifed enzyme and Km concentrations of substrates (counterscreen for miR-21 project); also: nearly all actives have a fitted effect of over 55% in size;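 as to activity change, negative = inhibition: plate controls were vehicle for no effect and reference inhibitor for full effect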
# Settings: purified FLuc, luminescence inhibition; series mostly up to 57.5 µM; activity change, negative = inhibition: at the top concentration
# How it was run: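 Biochemical qHTS of compounds, final roughly 60 µM downward over six points, against 10 nM purified firefly luciferase using Km concentrations of substrates (10 uM D-luciferin, 10 uM ATP) in Tris acetate pH 7.5 buffer; luminescence output.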
# Potency is read from the fitted curve at half-maximal effect.
Structure (SMILES),"activity change, negative = inhibition",Potency
Cc1c(Cl)cccc1NC(=O)NCCCN1CCCC1=O,-0.71% (inactive),
C/C(=N/NC(=O)c1ccncc1)c1ccc2c(c1)OCO2,-13.6% (inactive),
CCOc1ccc(Nc2nc(Cl)nc(N3CCN(c4ccc(OC)cc4)CC3)n2)cc1,-4.25% (inactive),
Cc1cccc(C2c3[nH]c4ccccc4c3CCN2C(=O)c2cc(-c3cccn3C)n[nH]2)n1 (stereo not given),2.66% (inactive),
CCOC(=O)N1CCN(C(=O)CNC(=O)Cc2ccc(Cl)cc2)CC1,2.66% (inactive),
Cc1cc2c(cc3c(SCc4nc(-c5ccccc5)oc4C)nnc(C)n32)o1,-1.75% (inactive),
COc1ccc(NC(=O)CSC2=Nc3ccccc3C3=NC(CC(=O)NCc4ccccc4OC)C(=O)N23)cc1Cl (stereo not given),4.79% (inactive),
COc1ccc(S(=O)(=O)NCc2cccn2Cc2cccc(C)c2)cc1,-0.767% (inactive),
CC(=O)NS(=O)(=O)c1ccc(NC(=O)/C=C/c2ccccc2Cl)cc1,,12 µM (active)
COc1ccc(C(=O)NCc2cn3ccccc3n2)cc1,6.17% (inactive),
Cc1cc2nc(-c3ccc(NC(=O)c4cc5ccccc5o4)cc3)oc2cc1C,,23.9 µM (active)
Cc1cccc(C(=O)N2CCc3c([nH]c4ccccc34)C2CC(C)C)n1 (stereo not given),,16.9 µM (active)
COc1ccc(NC(=O)COC(=O)c2ccncc2)c(OC)c1,-0.378% (inactive),
CCN(CC(=O)Nc1ccc2c(c1)OCO2)S(=O)(=O)c1ccccc1,-11.9% (inactive),
O=C(Cn1c(=O)n(-c2ccc(F)cc2)c(=O)c2sc3ccccc3c21)NC1CCCC1,1.27% (inactive),
CCOC(=O)C1(Cc2ccccc2C)CCCN(C(=O)CN2C(=O)CSC2=O)C1 (stereo not given),-15.3% (inactive),
CCc1cc2c(cc3c(=O)n(CC(=O)NCc4cccc(Cl)c4)nc(CC)n32)s1,-3.11% (inactive),
Cc1ccsc1C(=O)OCC(=O)c1cc2ccccc2o1,,5.36 µM (active)
CCOc1ccc(NC(=O)C2CCCN(C(=O)Nc3ccccc3)C2)cc1 (stereo not given),-2.4% (inactive),
CCc1ccccc1NC(=O)Cn1c(=O)n(CC2CCC(C(=O)NCCc3ccccc3)CC2)c(=O)c2ccccc21 (stereo not given),-6.38% (inactive),
CCOc1ccc(-n2nc3ccc(NC(=O)c4ccc(OC)c(Cl)c4)cc3n2)cc1,-2.98% (inactive),
COc1ccccc1C(=O)NCC(=O)NCCSc1ccc(Br)cc1,0.478% (inactive),
CCC1CCCCN1C(=S)Nc1ccc(SC(F)F)cc1 (stereo not given),,12 µM (active)
Cc1cc(Cl)c2oc(C(=O)N(C)C(C)c3ccccn3)c(C)c2c1 (stereo not given),,19 µM (active)

Structure (SMILES),"activity change, negative = inhibition",Potency
COc1cccc(NC(=O)N(Cc2cn(C)c3ccccc23)C2CCCCCC2)c1,4.23% (inactive),
COC(=O)c1ccc(NC(=O)c2cnn(-c3ccc(Cl)cc3)c2C2CCN(C(=O)OC(C)(C)C)CC2)cc1,-5.97% (inactive),
Cc1ccc(NC(=O)CSc2nc3ccccc3c3nc(CCn4cncc4C)nn23)cc1F,3.74% (inactive),
COc1cc(NC(=O)Cn2nc(-c3ccc(C)c(C)c3)ccc2=O)cc(OC)c1,-1.29% (inactive),
COCC(=O)Nc1nnc(COc2ccccc2)s1,-10.1% (inactive),
COc1cc(OC)cc(-c2nc(=S)n3ccsc3n2)c1,4.32% (inactive),
COn1c(-c2ccc(Cl)cc2Cl)nc2ncccc21,-4.94% (inactive),
COc1ccccc1CNc1nccn(-c2ccc(F)cc2)c1=O,-2.26% (inactive),
Cc1ccc(-c2nc(-c3ccncc3)no2)c(C)c1,,2.13 µM (active)
O=C(/C(=C/c1cccc(Cl)c1)c1nc2ccccc2[nH]1)c1ccccc1,-8.51% (inactive),
O=C(/C=C/c1ccc2c(c1)OCO2)NCc1cn2cc(Cl)ccc2n1,-17.4% (inactive),
O=C(Cn1c(-c2cncs2)nc2ccccc21)NC1CCCC1,2.57% (inactive),
Cc1c(C)n(Cc2ccc(Cl)cc2)c2ccc(C(=O)NCCc3ccc(S(N)(=O)=O)cc3)cc12,-12% (inactive),
CCC1=Nc2cc(C(=O)NCCCOC(C)C)ccc2Sc2ccc(C)cc21,-18% (inactive),
Cc1ccccc1CS(=O)(=O)CC1Nc2ccc(C(=O)NCc3ccc(Cl)cc3)cc2NC1=O (stereo not given),3.69% (inactive),
Cc1ccc(CSc2nc3[nH]ncc3c(=O)[nH]2)cc1,,13.5 µM (active)
CCOC(=O)c1ccc(NC(=O)Cn2c(=O)n(-c3ccc(C)cc3)c(=O)c3c2cnn3C)cc1,3.7% (inactive),
COc1ccc(NC(=O)c2ccccc2CC[N+](=O)[O-])cc1,1.33% (inactive),
COC(=O)CSc1nnc(NC(=O)CCc2ccccc2)s1,2.62% (inactive),
O=[N+]([O-])c1ccc(F)cc1Oc1nc(-c2cccnc2)nc2ccccc12,3.95% (inactive),
COC(=O)c1sccc1S(=O)(=O)N(CC(=O)Nc1ccc(C)c(F)c1)c1ccc(C)c(C)c1,-5.87% (inactive),
CC1Cc2cc(S(=O)(=O)CCC(=O)Nc3ccc(F)c(Cl)c3)ccc2N1C(=O)C1CC1 (stereo not given),-7.53% (inactive),
O=C(CNCc1ccc(Cl)cc1)Nc1cccc(C(=O)O)c1,-5.42% (inactive),
COc1cc(Br)cc2cc(S(=O)(=O)c3ccccc3)c(=O)oc12,-12.4% (inactive),

Structure (SMILES),"activity change, negative = inhibition",Potency
O=C(NCc1cccs1)C1CCN(S(=O)(=O)c2ccc3c(c2)OCCO3)CC1,1.65% (inactive),
Cc1ccnc(N2CCCC(C(=O)Nc3cc(F)ccc3C)C2)n1 (stereo not given),5.94% (inactive),
Cc1nc(SCC(=O)N2CC(=O)Nc3ccccc32)c2c(C)c(C)sc2n1,1.77% (inactive),
O=C(NCc1ccccc1)c1ccc2c(c1)nc1n2CCCCC1,,19 µM (active)
COc1ccccc1N1CCN(/N=C\C(Br)=C\c2ccccc2)CC1,,16.9 µM (active)
CC(=O)C1=C(C)NC(=O)NC1c1ccc2c(c1)OCO2 (stereo not given),4.8% (inactive),
CCCc1ccc(OCC(O)CN2CCN(CCO)CC2)cc1 (stereo not given),-1.45% (inactive),
CC(C)(C)c1ccc(SCCc2ccncc2)cc1,,26.9 µM (active)
CCOC(=O)c1cc2c(=O)n3ccccc3nc2n(CC2CCCO2)c1=NC(=O)c1ccccc1Br (stereo not given),-2.15% (inactive),
CN1CCN(CC(=O)Nc2cccc([N+](=O)[O-])c2)CC1,1.74% (inactive),
O=C(Cn1cnc([N+](=O)[O-])n1)NCCc1ccccc1,6.43% (inactive),
COc1ccc2cc(CCl)c(Cl)nc2c1,-20.6% (inactive),
CC(C)=C1SC(N2CCN(c3cccc(C)c3)CC2)=NC1=O,0.206% (inactive),
CCOc1ccc(C(NC(=O)c2cc(OC)c(OC)c(OC)c2)c2cc(Cl)c3cccnc3c2O)cc1 (stereo not given),-4.4% (inactive),
c1ccc2c(CSCc3nc4ccccc4[nH]3)cccc2c1,,10.7 µM (active)
COc1ccc(CCNC2=C(Cl)C(=O)N(Cc3ccccc3)C2=O)cc1OC,4.85% (inactive),
COc1ccc(CNC(=O)c2cc3c(=O)[nH]c4ccccc4c3s2)cc1,0.566% (inactive),
CO/N=C/c1cn(-c2ccc(Cl)cc2)nn1,-24.2% (inactive),
C=CCn1c(=O)c(C(=O)NCc2ccc3c(c2)OCO3)c(O)c2ccccc21,-0.503% (inactive),
O=C(CN(C(=O)c1csnn1)c1cccc(Cl)c1)NC1CCCC1,0.359% (inactive),
COc1ccc(-c2cc(C(=O)n3cnc4ccccc43)c3ccccc3n2)cc1,,5.36 µM (active)
CCOc1ccc2[nH]c(C(=O)N/N=C/c3cccc(OC)c3OC)cc2c1,,15.1 µM (active)

# Source: PubChem BioAssay AID588342 (National Center for Advancing Translational Sciences (NCATS), 2011)
